# Screening results from PubChem.
# A selection: hits, their analogues and other compounds. The true share with any hit is near 0.44%.
# TRb-SRC2 inh = TRbeta-SRC2 interaction inhibition. TRbeta-SRC2 peptide binding, fluorescence polarization; receptor liganded with 1 µM T3. Potency, µM (top dose mostly 106 µM), without a hit: at the top dose activity change, negative = inhibition, hits mostly inhibitors. hit rate 0.065% among 280,000. AID 1469;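 note: plate controls were bound peptide for no effect and peptide without receptor for full effect; nearly all actives have a fitted effect of over 50% in size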
#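 Fluorescence polarization of 20 nM Texas Red SRC2 peptide (20-aa NR interaction domain) bound to 0.6 uM human TRb ligand-binding domain, with 1 uM T3, after 5 hr at ambient temperature; inhibition seen as decreased polarization.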
# Apoferritin bind = binds horse apoferritin like a general anesthetic. apoferritin/1-aminoanthracene competitive binding, fluorescence. P02791. hit rate 0.074% among 350,000. AID 485281. Potency, µM (highest dose often 77.5 µM), without a hit: at the highest dose activity change, negative = displacement, hits mostly inhibitors; note: % is set by controls: 0 for no effect and ±100 for the full control effect; nearly all actives have a fitted effect of over 20% in size
# Target sequence (P02791 2-175 limits assumed): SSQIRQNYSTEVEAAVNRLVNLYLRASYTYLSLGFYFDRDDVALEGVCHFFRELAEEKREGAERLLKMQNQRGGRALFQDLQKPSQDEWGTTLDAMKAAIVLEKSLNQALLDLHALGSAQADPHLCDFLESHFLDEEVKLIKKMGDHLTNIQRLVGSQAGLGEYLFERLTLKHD
#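 10 uM apoferritin + 50% sat. 1-AMA, PBS; cpd 10 min RT; Ex380/Em535 endpoint; normalized to free probe vs complex; 4-param Hill fit; propofol titration as pos. ctrl.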
# RGS12 GoLoco inh = blocks human Gai1 binding to RGS12 GoLoco peptide, red readout; AID 880; P63096; hit rate 0.44% among 230,000; Gai1:RGS12 GoLoco peptide FP, rhodamine, 10 min; Potency, µM (highest dose often 61.6 µM), for inactives: at the highest dose activity, negative = inhibition, usual class: inhibitors; active = well fitted inhibition curve with a large enough effect, not every such curve was filed as active; inactive = no such curve, though single readings can be large or run the other way; note: % is set by controls: 0 for no effect and ±100 for the full control effect; nearly all actives have a fitted effect of over 30% in size
# Target sequence (P63096 whole entry, looked up): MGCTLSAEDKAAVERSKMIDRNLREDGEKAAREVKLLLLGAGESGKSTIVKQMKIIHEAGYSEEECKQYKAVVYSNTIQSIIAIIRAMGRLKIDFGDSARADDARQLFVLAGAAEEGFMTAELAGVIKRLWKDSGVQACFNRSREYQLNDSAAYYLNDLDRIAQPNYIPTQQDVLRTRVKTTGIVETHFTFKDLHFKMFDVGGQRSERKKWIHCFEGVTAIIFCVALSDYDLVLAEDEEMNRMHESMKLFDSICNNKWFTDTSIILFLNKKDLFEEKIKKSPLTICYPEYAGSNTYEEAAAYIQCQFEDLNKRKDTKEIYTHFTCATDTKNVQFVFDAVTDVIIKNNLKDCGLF
# TR SRC2 fluor cs = alters Texas Red total fluorescence, flagging assay interference. TRb/SRC2 Texas Red total fluorescence interference. Potency, µM (series often up to 106 µM), for the others: at the highest dose fluorescence change, negative = quenching. hit rate 0.29% among 280,000; active = well fitted curve in either direction with a large enough effect; inconclusive = small, poorly fitted or top-dose-only effect; note: % is set by controls: 0 for no effect and ±100 for the full control effect
#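 Human TRb ligand-binding domain at 0.6 uM with 20 nM Texas Red SRC2 peptide in Tris buffer containing 1 uM T3 and 5% DMSO, incubated with compound 5 h at ambient temperature. Total fluorescence (555/632 nm) calculated as parallel + 2 × perpendicular.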
# ERG-DNA inh = ERG Ets/DNA interaction inhibition | P11308 | fluorescence polarization, His-ERG Ets domain / labelled DNA | Potency, µM (titrated, usually from 76.9 µM), without a hit: top-dose FP activity, negative = inhibition, usual class: inhibitors | hit rate 0.028% among 370,000 | AID 624246; active = well fitted inhibition curve with a large enough effect in the polarisation, with a control signal flat; inconclusive = small, poorly fitted or top-dose-only effect, or effect the other way, or a change in a side signal; inactive = no such curve, though single readings can be large or run the other way; the % refers to the polarisation;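 note: polarization taken with two DNA probes labelled with fluorescein and Texas red; % of control where 0% means no effect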
#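 His-tagged ERG Ets domain (1 uM in the protein solution; 300mM KCl, 50mM Tris-HCl, 1mM EDTA, 1mM DTT, pH 7.5) received compound, then a probe mix of 5 nM fluorescein-DNA and 100nM Texas-615-DNA. Fluorescence polarization was read for both dyes.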
# * marks the source's active call; other numbers are inactive results; ? = inconclusive; . = not tested or not shown; ! = a repeat was not active; [ ] = another dose, or the depositor's remark. Unless noted, calls come from the whole dose curve; as a rule, active = well fitted curve in the direction sought with a large enough effect; inconclusive = small, poorly fitted or top-dose-only effect, or another doubt; inactive = no such curve, though single readings can be large; an effect the other way counts as inactive or inconclusive. Potency is the fitted concentration of half-maximal effect.
SMILES,TRb-SRC2 inh,Apoferritin bind,RGS12 GoLoco inh,TR SRC2 fluor cs,ERG-DNA inh
CC1=[N+](C)c2ccc3ccccc3c2C1(C)C,32µM*,-1%,165%,4.5µM*[fluorescent],99%
O=C(OCCN1CCOCC1)c1ccc(OCCN2CCOCC2)cc1,0%,-1%,0%,0%,1%
O=c1oc2ccccc2c2oc3cc(O)c(O)cc3c12,9%,-1%,-2%,-14%,14%
COc1cc(Cl)c(NC(=O)c2cc(S(=O)(=O)N3CCCCC3)c[nH]2)c(OC)c1,-7%,0%,.,20µM*[quencher],-4%
C=C[C@@H]1CN2CC[C@@H]1C[C@@H]2[C@@H](O)c1ccnc2ccc(OC)cc12,3%,.,2%,.,.
CCOc1ccccc1-c1nnc2n1N=C(c1c(OC)cccc1OC)CS2,-6%,-15%,.,-2%,.
Brc1ccc(C2Nc3cccc4cccc(c34)N2)o1,24%,-6%,-27%,2.8µM*[quencher],.
O=C(Cn1cc2c(n1)CCCC2)NCc1cccs1,-15%,-7%,13%,2%,-11%
C[N+](C)(C)CC/C=C1/c2ccccc2CSc2ccccc21,10%,-6%,2.2µM*,0%,-6%
CCOC(=O)c1ccc2c(c1)[n+](CC)c(C)n2-c1ccccc1,1%,-11%,10%,2%,4%
C#CCn1cc(/C=N/NC(=O)COc2cccc3cccnc23)c2ccccc21,-1%[53 µM],-11%,0.79µM*,-2%[53 µM],-3%
O=C1[C@H]2[C@H]3C=C[C@@H](C4[C@H]3[C@@H]3C(=O)N(CN5CCSCC5)C(=O)[C@H]43)[C@H]2C(=O)N1CN1CCSCC1 (some centres undefined),.,.,8%[14.2 µM],.,.
CCCCn1cc(S(=O)(=O)c2ccc(CC)cc2)c(=O)c2cc(F)c(N3CCCC(C)C3)cc21 (centres undefined),-27%,54%,.,89µM*[quencher],4%
COc1ccc(S(=O)(=O)NCc2ccc3c(c2)cc(C)n3C)cc1,-24%,-24%,-20%,?,35µM*
CC(C)n1cc(/C=C/c2cc[n+](C)cc2)c2ccccc21,.,74%,.,.,17%
Cc1nc2c(c3c1[nH]c1ccccc13)C(=O)CC(C)(C)C2,1%,37%,20%,-3%,-2%
Cn1cc(/C=C2\SC(=S)N(NC(=O)c3ccccc3)C2=O)c2ccccc21,18µM*,-10%,-18%,?,17%
O=C1CCCC/C=C/CCCCCCCCCO1,6%[201 µM],.,.,0%[201 µM],.
O=C(OCC1OC(OC(=O)c2cc(O)c(O)c(OC(=O)c3cc(O)c(O)c(O)c3)c2)[C@@H](OC(=O)c2cc(O)c(O)c(OC(=O)c3cc(O)c(O)c(O)c3)c2)C(OC(=O)c2cc(O)c(O)c(OC(=O)c3cc(O)c(O)c(O)c3)c2)C1OC(=O)c1cc(O)c(O)c(OC(=O)c2cc(O)c(O)c(O)c2)c1)c1cc(O)c(O)c(OC(=O)c2cc(O)c(O)c(O)c2)c1 (some centres undefined),?,-16%,-14%,16µM*[quencher],.
CC(C)C[C@H](NC(=O)[C@H](CCCCN)NC(=O)[C@H](CCCNC(=N)N)NC(=O)[C@H](C)NC(=O)[C@H](CO)NC(=O)[C@H](CCCCN)NC(=O)[C@H](CCCNC(=N)N)NC(=O)[C@H](C)NC(=O)CNC(=O)[C@@H](NC(=O)[C@H](Cc1ccccc1)NC(=O)CNC(=O)CNC(=O)[C@@H](N)Cc1ccccc1)[C@@H](C)O)C(=O)N[C@@H](C)C(=O)N[C@@H](CC(N)=O)C(=O)N[C@@H](CCC(N)=O)C(=O)O,0%,-7%,.,5%,.
COc1cccc2c1C(=O)c1c(O)c3c(c(O)c1C2=O)CC(O)(C(C)=O)CC3OC1CC(O)C(O)C(C)O1 (centres undefined),.,.,.,.,2.5µM*
CSc1nc2sc3c(c2c(=O)[nH]1)CCC(C)C3 (centres undefined),0%,-4%,-4%,-1%,0%
N=C1[C@@H](O)[C@]2(I)c3ccccc3N3C(=N)[C@H](O)[C@@H]4c5ccccc5N1[C@@H]4[C@@H]32,.,.,2.2µM*,.,.
O=c1cc2oc3cc(O)c(O)cc3c(-c3ccccc3O)c-2cc1O,18µM*,80%,7.9µM*,40µM*[fluorescent],2%
CC1=NC(=O)C(N=Nc2ccccc2)N1c1ccccc1 (centres undefined),-14%,6%,6%,3%,0%
Cc1ccc(C)c(NC(=S)NNC(=O)c2csc3c2CCC(C)C3)c1 (centres undefined),8%,28µM*,11%,0%,20%
C[n+]1cccc(CNC(=O)/C=N/O)c1,5%,-4%,14µM*,2%,-2%
CC(NC(=O)C1CCN(C(=O)N2CCOc3ccccc32)CC1)c1ccccc1 (centres undefined),2%,16µM*,.,0%,-3%
Fc1ccc2c(c1)-c1nc(-c3ccccc3)cc(-c3ccccc3)c1CO2,1%,-3%,.,-1%,5%
